The values below come from PubChem BioAssay (NCI).

The structures appear in SMILES notation. About 83,000 compounds went through this panel and 20% of them were active in at least one assay; those are over-represented in the sample as a whole.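 Values shown are percent growth following 48 h exposure of cells in 96-well plates to a single concentration of compound; below 10 was considered active.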 Values without a mark were called inactive. Active and inactive are the calls of the source.

This assay has as its system RPMI-8226 leukemia. The assay is described as follows: NCI-60 one-dose screen, 48 h (100 = growth as untreated, 0 = no growth, -100 = all killed). The following applies: 10 µM. Here is the method:
Growth inhibition of the RPMI-8226 human tumor cell line is measured as a screen for anti-cancer activity. Cells are grown in 96 well plates and exposed to the test compound for 48 hours. Compounds are tested at a single concentration, which is 10^-5 M for most compounds. The reported endpoint is percent growth (GI% or GIPRCNT), where numbers from 0 - 100% represent growth inhibition, and numbers from -100% - 0 represent cell death. For example, a value of 40 represents 60% growth inhibition. A value of 0 means no net growth occurred over the course of the experiment. A value of -40 indicates 40% of cells at the beginning of the experiment died by the end of the experiment. A value of -100 means all cells are dead at the end of the experiment.
NCI-60 Human Tumor Cell Lines Screen was performed using the standard one-dose NCI protocol, which is described in more detail at https://dtp.cancer.gov/discovery_development/nci-60/default.htm.
Compounds with GIPRCNT values below 10 were considered active. Activity score was based on GIPRCNT using the following formula: […]
Score is 0 for GIPRCNT values of 100 or above, 50 for GIPRCNT values of 0, and 100 for GIPRCNT values of -100.
Turning to `Cc1ccc(CCCC(=O)O)c(C)c1`, the growth was 97.8%. Next, `O=[N+]([O-])c1ccc(CO)cc1`: 112%. Next, `O/N=C/c1ccc(O)cc1O`: 94.8%. `C=CCNC(=O)c1ccc(OC)cc1`: the growth was 92.4%. Next, `CC(C)=C(NC(=O)c1ccccc1)C(=O)O`: 87.4%.

Take `C/C(=N/NC(N)=O)c1ccco1`: the growth is 118%. Next, `CC(=O)c1cc2c(cc1F)C(C)(C)CCC2(C)C`: 114%.

For the compound `O=C(CS)Nc1ccc2ccccc2c1`, the growth was 44.9%. Take `c1ccc(Cc2ccccc2)cc1`: the growth was 107%. For `COC(=O)c1ccc(NC(=O)CCl)cc1` the value was 70.4%; for `CC(=O)c1c[nH]c2ccccc12`, 110%; for `COc1ccc(NC(=O)CCl)cc1`, 55.8%.

In the case of `CN(C)c1ccc(C(c2ccc(O)cc2)c2ccc(N(C)C)cc2)cc1`, the growth is 80.1%.

Turning to `Cc1cc(C)c(CC(=O)O)c(C)c1`, the growth is 112%. For `O=C(NC1CCCCC1)OCc1c(COC(=O)NC2CCCCC2)c(-c2ccc(Cl)c(Cl)c2)n2c1CCC2` the value was 40%; for `O=[N+]([O-])c1ccc(O)c(S(=O)(=O)O)c1`, 105%; for `O=C(O)CCC(=O)OC(C1CO1)C(OC(=O)CCC(=O)O)C1CO1` (stereo not given), 90.4%. For `CCOC(=O)c1cc(/C=C/c2ccc(Cl)cc2Cl)on1`, the growth was 2.84% (active). Next, `COC(=O)c1cccnc1`: 106%; `CCC(C)(O)c1ccc(C)cc1` (stereo not given): 96.7%. For `O=c1cc2oc3cc(O)c(O)cc3c(-c3ccccc3O)c-2cc1O` the value was 12.1%; for `CNC(=S)NC(C)(C)C`, 93.2%. Next, `CCn1c(=O)n(C)c2c(=O)n(C)c(=O)n(C)c21`: 106%.

For `O=c1[nH]nc(SC2CCCCC2)c(=O)[nH]1`, the growth is 102%. Next, `CC(=O)OCC1=CC2OC(=O)C3=COC(OC4OC(CO)C(O)C(O)C4O)C1C32` (stereo not given): 114%; `CN(C)C(C)(C)CC(C)(C)C`: 110%. For `NNc1ccccc1C(=O)O`, the growth is 112%. For `CN(C)CCC(=O)c1ccc(O)cc1`, the growth is 89.6%. Next, `CCOC(=O)c1ccc(Nc2sc(C(=O)c3cccc([N+](=O)[O-])c3)c(N)c2C#N)cc1`: -3.9% (active).

For the compound `CN(C)c1ccc(CNC(C(=O)c2ccccc2)c2ccccc2)cc1` (stereo not given), the growth was 94.4%. `O=C(CCl)Nc1ccc2c(c1)C(=O)c1ccc(NC(=O)CCl)cc1C2=O`: the growth was -40.3% (active).

Regarding `CCc1nc(N)nc(N)c1-c1ccc(Cl)cc1`, the growth is 102%. For `CCOc1ccc2[nH]c(=S)sc2c1` the value was 97.1%; for `COc1ccc(C2(O)CCCCC2)cc1`, 95.6%; for `CC(C)COC(=O)COC(=O)OCCOCCOC(=O)OCC(=O)OCC(C)C`, 97.3%.

Turning to `Cc1cc(O)ccc1O`, the growth is 59.5%.

On to `S=C(Nc1ccccc1)N1CCCCC1`, for which the growth is 110%. For `O=C(N/N=C\c1cc(Br)cc(Br)c1O)N/N=C/c1cc(Br)cc(Br)c1O` the value was 19.3%. For `C#Cc1cccc(NC(=O)c2ccc(Cl)cc2Cl)c1` the value was 78.1%; for `C=C1CC/C=C(\C)C(=O)C[C@@H]2[C@@H]1CC2(C)C`, 68.3%.
